Screening data deposited in PubChem by several laboratories.
FID counter: counter-screen for HCV NS3 helicase inhibitors: DNA intercalator displacement; 0.17% of 290,000 active; inhibition, % at 7.9 µM; DNA fluorescent intercalator displacement, fluorescence; AID 1845; in the data active = inhibition above about 37%;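 note: 0% = vehicle and 100% = reference compound; higher means more ethidium bromide displaced from hairpin DNA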
miR-122 sensor: miR-122 inhibition in Huh7 cells | Huh7 miR-122 Renilla luciferase sensor, 48 h; neutral wells = 0, positive control = 100 | activation (reporter increase), % at 12.5 µM | 0.3% of 340,000 active | AID 602342;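 active = mean replicate activation score at least 90 and every replicate individually at or above 90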;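 note: higher luciferase means less miR-122 activity so hits act as miR-122 inhibitors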
RAD52 inh: RAD52 (human) annealing inhibition | P43351 | recombinant RAD52 DNA annealing, FRET fluorescence | inhibition, % at 18.7 µM | 0.46% of 360,000 active;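 active = every replicate showing at least 50% inhibition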
N-glyco inh: blocks N-linked glycosylation in D54 reporter cells; D54 ERlucT glycosylation luciferase reporter, 24 h; percent of 100 nM tunicamycin response; reporter increase, % at 12.5 µM; 0.23% of 360,000 active; AID 588692;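 active = mean luciferase reporter signal, scaled so untreated is 0 and the glycosylation-blocking control 100, at or above a set limit in every replicate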;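 note: luciferase carries N-glycosylation sites so blocking glycosylation raises the light; 0% = median of neutral control wells and 100% = median of 100 nM tunicamycin wells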
CendR NRP1 mod: modulators of CendR peptide binding to human neuropilin-1. inhibition, % at 25 µM. 0.85% of 360,000 active. FAM-RPARPAR peptide binding to NRP-1, fluorescence polarization;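 active = inhibition or corrected inhibition above about 18%, plus a signal ratio from 0.5 to 1.5, limit read from the data, passing the limit was not always enough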
RAD54 branch: blocks human RAD54 Holliday junction branch migration. Q92698. FAM/BHQ fluorescence. inhibition, % at 10.4 µM. 0.14% of 360,000 active;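 active = mean normalized replicate activity at least 40 and at least half of replicates scoring 40 or more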;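 note: 0% = median of neutral control wells and 100% = median of positive control wells; inhibitors cause a drop in the FAM fluorescence signal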
Target sequence (Q92698 whole entry, looked up): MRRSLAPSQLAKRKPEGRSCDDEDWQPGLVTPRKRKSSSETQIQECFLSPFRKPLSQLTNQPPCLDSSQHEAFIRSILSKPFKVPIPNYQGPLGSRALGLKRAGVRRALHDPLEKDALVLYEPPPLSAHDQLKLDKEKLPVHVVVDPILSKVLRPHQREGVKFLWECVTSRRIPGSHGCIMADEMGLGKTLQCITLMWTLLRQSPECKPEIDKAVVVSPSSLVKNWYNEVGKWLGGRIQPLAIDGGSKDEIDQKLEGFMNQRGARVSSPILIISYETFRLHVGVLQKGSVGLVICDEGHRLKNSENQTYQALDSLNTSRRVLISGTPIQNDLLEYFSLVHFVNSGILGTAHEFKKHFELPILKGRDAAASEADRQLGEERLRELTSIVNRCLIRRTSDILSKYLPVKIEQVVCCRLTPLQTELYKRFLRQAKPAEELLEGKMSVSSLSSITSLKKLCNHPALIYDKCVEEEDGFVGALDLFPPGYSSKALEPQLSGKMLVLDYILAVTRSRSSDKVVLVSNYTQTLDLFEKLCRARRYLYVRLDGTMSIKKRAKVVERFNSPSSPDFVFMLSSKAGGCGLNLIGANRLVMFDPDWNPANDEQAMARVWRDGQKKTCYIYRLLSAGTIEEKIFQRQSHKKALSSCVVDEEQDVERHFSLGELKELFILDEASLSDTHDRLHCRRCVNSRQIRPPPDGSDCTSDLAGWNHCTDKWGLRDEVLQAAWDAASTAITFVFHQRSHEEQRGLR
* hit, by the source's call; / = no result shown; [ ] = another dose, or the depositor's remark. Sampled rows, rich in hits. Any-hit rate of the full collection: about 1.5%.

SMILES | FID counter | miR-122 sensor | RAD52 inh | N-glyco inh | CendR NRP1 mod | RAD54 branch
N#Cc1cccc2c1-c1ccccc1/C2=N/NC(N)=O | -5.0 | -12.7 | / | 24.6 | -78.3 | 84.7*
Cc1cc(C)c2c(=O)[nH]c(SCC(=O)N(C)C)nc2n1 | 75.2* | -5.8 | -16.7 | 2.1 | -8.9 | 0.6
COc1ccc(C#Cc2ccc([C@@H]3[C@H]4CN(C(=O)Nc5cccc(F)c5)CCCCN4[C@H]3CO)cc2)cc1 | / | 7.0[16.7 µM] | -25.3 | / | / | 10.2
CCN(C(=O)COc1ccc(C(C)=O)cc1)c1cccc2ccccc12 | / | -6.7 | -7.2 | -1.4 | 36.0* | 9.1
Cc1cccc(N(CC(=O)NCc2ccc(F)cc2)C(=O)c2csnn2)c1C | -14.8 | / | -12.0 | -0.8 | 20.3* | /
CCN(CC)CCNc1cc(C)c(C#N)c2nc3ccccc3n12 | -8.6 | -0.4 | -84.3 | 7.3 | -1.6 | 27.3
COCC(=O)N1[C@H](CO)[C@H]2c3ccccc3N(C(=O)c3ccccc3)C[C@H]21 | / | 3.8[16.7 µM] | -5.9 | / | / | -0.8
O=C(C[C@@H]1CC[C@H](NC(=O)CC2CC2)[C@@H](CO)O1)NCc1ccc(-c2ccccc2)cc1 | / | / | -1.8 | / | / | 1.6
CSCCCNC(=S)N1CCN(c2ccc(C(C)=O)cc2)CC1 | -19.4 | -1.4 | -22.8 | -0.6 | 24.2* | 2.3
CCOc1ccc2[nH]c(=S)[nH]c2c1 | -3.4 | 8.1 | / | -1.4 | 2.3 | 3.5
O=C(C[C@H]1CC[C@@H](NC(=O)Nc2ccccc2F)[C@@H](CO)O1)NCc1ccc(F)cc1 | / | / | 9.2 | / | / | /
Cc1cccc(S(=O)(=O)Nc2cccc(-c3cn4ccsc4n3)c2)c1 | -8.5 | 77.5 | / | -2.5 | 2.8 | -6.4
CC(C)C1C(C#N)=C(N)Oc2n[nH]c(-c3ccc4ccccc4c3)c21 (configuration not stated) | -17.0 | 1.3 | / | 24.8 | 27.2* | 1.8
O=C(Nc1ccc2c(c1)[C@@H]1C[C@H](CC(=O)N3CCc4ccccc4C3)O[C@@H](CO)[C@@H]1O2)C1CCOCC1 | / | 5.8[16.7 µM] | 0.9 | / | / | -0.8
[O-][n+]1cccc2c(Br)cc(Br)c(O)c21 | 2.2 | 0.9 | -4.3 | 3.8 | 13.3 | -8.9
CC1(C)S[C@@H]2[C@H](NC(=O)COc3ccccc3)C(=O)N2C1C(=O)OCC1CCCCC1 (some centres not stated) | / | 3.2 | -16.7 | 1.2 | 25.4* | -5.9
CC(=O)N1CCCCN2[C@H](CO)[C@H](c3ccc(C#Cc4ccccc4F)cc3)[C@@H]2C1 | / | 29.7[16.7 µM] | -10.4 | / | / | 9.4
Cc1ccc(-c2nn(Cc3ccccc3)cc2C(=O)N2CCN(c3ccccn3)CC2)cc1 | / | 107.3* | 0.8 | -2.1 | -3.6 | -13.0
OC[C@@H]1Nc2ccc(C#Cc3ccccc3)cc2[C@@H]2[C@H]1CCN2Cc1nccs1 | / | / | 59.2* | / | / | /
CCCCNC(=O)[C@@H]1CCCN1S(=O)(=O)c1cccc2cccnc12 | / | -3.4 | 8.5 | -0.3 | 33.0* | 0.0
COc1cc(F)ccc1-c1csc(C(NC(C)=O)c2ccccc2)n1 (configuration not stated) | / | -2.9 | -11.1 | 50.2* | 9.3 | -7.5
COc1cc(-c2nnc(SCC(=O)Nc3ccc(C(=O)O)cc3)o2)cc(OC)c1OC | / | -6.6 | -15.3 | 0.4 | 31.3* | -10.8
CO[C@H]1CN(C)C(=O)c2cc(NC(=O)c3ccccc3)ccc2OC[C@H](C)N(C(=O)CN(C)C)C[C@@H]1C | / | 4.1[16.7 µM] | -1.9 | / | / | 6.7
C[C@H]1CCCCO[C@@H](CN(C)S(C)(=O)=O)[C@@H](C)CN([C@@H](C)CO)C(=O)c2cc(N(C)C)ccc2O1 | / | -3.6[16.7 µM] | -32.7 | / | / | -6.0
O=C(C[C@@H]1C=C[C@@H](NC(=O)Cc2cccnc2)[C@H](CO)O1)Nc1ccccc1 | / | / | -2.9 | / | / | -0.8
CC(C)NC(=O)Nc1ccc2c(c1)C(=O)N([C@H](C)CO)C[C@@H](C)[C@@H](CN(C)Cc1ccc(Oc3ccccc3)cc1)O2 | / | 9.9[16.7 µM] | -10.2 | / | / | 6.5
COCC(=O)N(C)C[C@H]1Oc2ncc(C#CC(C)(C)O)cc2C(=O)N([C@H](C)CO)C[C@@H]1C | / | 6.9[16.7 µM] | 4.0 | / | / | 0.8
Cc1cc(Cl)c(S(=O)(=O)NCc2ccncc2)cc1OCC(N)=O | -4.7 | 2.6 | / | -0.5 | 6.0 | -54.0
Cn1cnc(S(=O)(=O)N2C[C@@H](O)COC[C@H]3O[C@@H](CC(=O)NC4CCCC4)CC[C@@H]32)c1 | / | 126.8*[16.7 µM] | 6.8 | / | / | 2.0
Cc1ccccc1-c1ccc2c(c1)O[C@H](CN(C)Cc1ccncc1)[C@@H](C)CN([C@H](C)CO)S2(=O)=O | / | 12.3[16.7 µM] | 17.0 | / | / | 5.3
